# What was measured:
# [1] = molecular target: T1, Testis-specific serine/threonine-protein kinase 2 (Homo sapiens) (UniProt Q96PF2); settings: at 1 µM
# T1 sequence (whole entry): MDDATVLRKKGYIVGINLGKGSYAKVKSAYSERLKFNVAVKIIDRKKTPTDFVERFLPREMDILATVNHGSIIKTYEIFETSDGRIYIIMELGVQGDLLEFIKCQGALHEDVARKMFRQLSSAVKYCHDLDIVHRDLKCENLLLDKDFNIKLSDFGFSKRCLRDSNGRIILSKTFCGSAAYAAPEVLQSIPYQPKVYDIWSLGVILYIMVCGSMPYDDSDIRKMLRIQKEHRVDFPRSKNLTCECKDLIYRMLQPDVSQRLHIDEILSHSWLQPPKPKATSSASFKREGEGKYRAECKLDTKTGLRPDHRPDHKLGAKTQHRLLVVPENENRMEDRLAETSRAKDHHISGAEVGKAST
# [2] = molecular target: T2, Serine/threonine-protein kinase Nek2 (Homo sapiens) (UniProt P51955); settings: at 1 µM
# T2 sequence (whole entry): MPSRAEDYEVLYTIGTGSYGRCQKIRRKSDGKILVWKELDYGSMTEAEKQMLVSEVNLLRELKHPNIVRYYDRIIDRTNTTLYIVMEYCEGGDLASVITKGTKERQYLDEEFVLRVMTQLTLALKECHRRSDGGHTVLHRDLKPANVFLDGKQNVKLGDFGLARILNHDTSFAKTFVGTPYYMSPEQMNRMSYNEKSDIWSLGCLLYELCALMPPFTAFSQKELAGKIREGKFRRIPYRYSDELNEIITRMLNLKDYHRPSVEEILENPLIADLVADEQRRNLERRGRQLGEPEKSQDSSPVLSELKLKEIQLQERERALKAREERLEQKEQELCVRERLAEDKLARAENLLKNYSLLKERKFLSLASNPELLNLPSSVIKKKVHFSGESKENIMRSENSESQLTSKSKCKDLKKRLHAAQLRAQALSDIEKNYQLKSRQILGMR
# [3] = molecular target: T2, Serine/threonine-protein kinase Nek2 (Homo sapiens); settings: at 10 µM
# [4] = molecular target: T3, Serine/threonine-protein kinase Nek3 (Homo sapiens) (UniProt P51956); settings: at 10 µM
# T3 sequence (whole entry): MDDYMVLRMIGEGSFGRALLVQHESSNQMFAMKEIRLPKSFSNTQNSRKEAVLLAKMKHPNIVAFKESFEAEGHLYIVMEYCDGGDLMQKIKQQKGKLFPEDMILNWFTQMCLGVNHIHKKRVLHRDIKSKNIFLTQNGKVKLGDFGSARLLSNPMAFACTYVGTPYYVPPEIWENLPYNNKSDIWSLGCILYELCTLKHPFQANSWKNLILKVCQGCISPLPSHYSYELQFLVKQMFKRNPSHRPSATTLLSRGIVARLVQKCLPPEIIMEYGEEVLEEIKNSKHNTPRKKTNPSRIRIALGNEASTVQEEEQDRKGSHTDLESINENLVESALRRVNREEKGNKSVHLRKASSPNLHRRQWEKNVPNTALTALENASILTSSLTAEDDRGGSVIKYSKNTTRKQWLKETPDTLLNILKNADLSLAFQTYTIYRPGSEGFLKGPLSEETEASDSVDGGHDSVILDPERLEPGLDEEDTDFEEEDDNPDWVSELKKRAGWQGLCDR
# [5] = molecular target: Serine/threonine-protein kinase tousled-like 2 (Homo sapiens) (UniProt Q86UE8); settings: at 1 µM
# [6] = molecular target: Serine/threonine-protein kinase tousled-like 2 (Homo sapiens) (UniProt Q86UE8); settings: at 10 µM
# [7] = molecular target: T4, Testis-specific serine/threonine-protein kinase 1 (Homo sapiens) (UniProt Q9BXA7); settings: at 1 µM
# T4 sequence (whole entry): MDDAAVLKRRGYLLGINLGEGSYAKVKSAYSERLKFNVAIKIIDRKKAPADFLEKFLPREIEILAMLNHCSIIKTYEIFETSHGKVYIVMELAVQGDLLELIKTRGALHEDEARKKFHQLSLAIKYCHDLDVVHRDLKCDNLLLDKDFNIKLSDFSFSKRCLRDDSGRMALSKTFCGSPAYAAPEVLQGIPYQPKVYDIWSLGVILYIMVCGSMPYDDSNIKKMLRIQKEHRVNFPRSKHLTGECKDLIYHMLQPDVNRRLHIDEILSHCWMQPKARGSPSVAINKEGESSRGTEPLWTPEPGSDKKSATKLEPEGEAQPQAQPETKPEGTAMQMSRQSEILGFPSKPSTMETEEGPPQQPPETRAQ
# [8] = molecular target: T5, Tyrosine-protein kinase Tec (Homo sapiens) (UniProt P42680); settings: at 1 µM
# T5 sequence (whole entry): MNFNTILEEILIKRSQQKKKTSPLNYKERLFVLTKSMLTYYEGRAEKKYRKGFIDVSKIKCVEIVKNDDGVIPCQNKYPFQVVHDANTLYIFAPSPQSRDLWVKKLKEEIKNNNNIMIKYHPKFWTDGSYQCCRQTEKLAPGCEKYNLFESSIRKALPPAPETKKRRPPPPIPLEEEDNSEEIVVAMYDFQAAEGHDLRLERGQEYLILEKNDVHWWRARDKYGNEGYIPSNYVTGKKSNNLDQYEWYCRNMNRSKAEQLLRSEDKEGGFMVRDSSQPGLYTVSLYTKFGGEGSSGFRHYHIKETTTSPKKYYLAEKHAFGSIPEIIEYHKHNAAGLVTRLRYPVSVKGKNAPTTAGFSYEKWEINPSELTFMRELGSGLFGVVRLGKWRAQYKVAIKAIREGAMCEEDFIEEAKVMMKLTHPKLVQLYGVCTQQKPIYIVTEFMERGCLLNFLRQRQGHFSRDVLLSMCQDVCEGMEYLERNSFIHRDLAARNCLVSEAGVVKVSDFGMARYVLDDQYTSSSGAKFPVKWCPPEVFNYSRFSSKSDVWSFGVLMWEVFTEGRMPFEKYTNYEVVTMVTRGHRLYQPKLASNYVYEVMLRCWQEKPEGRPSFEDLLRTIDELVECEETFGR
# [9] = molecular target: T5, Tyrosine-protein kinase Tec (Homo sapiens); settings: at 10 µM
# [10] = molecular target: Angiopoietin-1 receptor (Homo sapiens) (UniProt Q02763); settings: at 1 µM
# [11] = molecular target: Angiopoietin-1 receptor (Homo sapiens) (UniProt Q02763); settings: at 10 µM
# [12] = molecular target: BDNF/NT-3 growth factors receptor (Homo sapiens) (UniProt Q16620); settings: at 1 µM
# [13] = molecular target: BDNF/NT-3 growth factors receptor (Homo sapiens) (UniProt Q16620); settings: at 10 µM
# [14] = molecular target: T6, Tyrosine-protein kinase TXK (Homo sapiens) (UniProt P42681); settings: at 1 µM
# T6 sequence (whole entry): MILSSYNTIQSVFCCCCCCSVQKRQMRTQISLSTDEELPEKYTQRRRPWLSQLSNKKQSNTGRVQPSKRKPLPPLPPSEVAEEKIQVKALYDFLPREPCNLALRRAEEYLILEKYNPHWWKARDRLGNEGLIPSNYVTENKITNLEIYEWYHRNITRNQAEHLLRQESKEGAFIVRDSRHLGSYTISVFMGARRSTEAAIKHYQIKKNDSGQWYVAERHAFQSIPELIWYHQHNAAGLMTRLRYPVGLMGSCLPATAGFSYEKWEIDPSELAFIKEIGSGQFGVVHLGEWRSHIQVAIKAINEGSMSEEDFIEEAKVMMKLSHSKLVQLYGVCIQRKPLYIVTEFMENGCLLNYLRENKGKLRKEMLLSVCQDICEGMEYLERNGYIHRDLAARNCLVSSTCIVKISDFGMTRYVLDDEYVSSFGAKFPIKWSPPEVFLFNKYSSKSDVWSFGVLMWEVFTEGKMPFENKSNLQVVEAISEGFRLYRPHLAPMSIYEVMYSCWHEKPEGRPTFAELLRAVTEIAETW
# [15] = molecular target: T4, Testis-specific serine/threonine-protein kinase 1 (Homo sapiens); settings: at 10 µM
# [16] = molecular target: High affinity nerve growth factor receptor (Homo sapiens) (UniProt P04629); settings: at 1 µM
# [17] = molecular target: High affinity nerve growth factor receptor (Homo sapiens) (UniProt P04629); settings: at 10 µM
# [18] = molecular target: T6, Tyrosine-protein kinase TXK (Homo sapiens); settings: at 10 µM
# [19] = molecular target: T1, Testis-specific serine/threonine-protein kinase 2 (Homo sapiens); settings: at 10 µM
# [20] = molecular target: T3, Serine/threonine-protein kinase Nek3 (Homo sapiens); settings: at 1 µM
# BDNF/NT-3 growth factors receptor (Homo sapiens), sequence (Q16620 32-822 limits assumed): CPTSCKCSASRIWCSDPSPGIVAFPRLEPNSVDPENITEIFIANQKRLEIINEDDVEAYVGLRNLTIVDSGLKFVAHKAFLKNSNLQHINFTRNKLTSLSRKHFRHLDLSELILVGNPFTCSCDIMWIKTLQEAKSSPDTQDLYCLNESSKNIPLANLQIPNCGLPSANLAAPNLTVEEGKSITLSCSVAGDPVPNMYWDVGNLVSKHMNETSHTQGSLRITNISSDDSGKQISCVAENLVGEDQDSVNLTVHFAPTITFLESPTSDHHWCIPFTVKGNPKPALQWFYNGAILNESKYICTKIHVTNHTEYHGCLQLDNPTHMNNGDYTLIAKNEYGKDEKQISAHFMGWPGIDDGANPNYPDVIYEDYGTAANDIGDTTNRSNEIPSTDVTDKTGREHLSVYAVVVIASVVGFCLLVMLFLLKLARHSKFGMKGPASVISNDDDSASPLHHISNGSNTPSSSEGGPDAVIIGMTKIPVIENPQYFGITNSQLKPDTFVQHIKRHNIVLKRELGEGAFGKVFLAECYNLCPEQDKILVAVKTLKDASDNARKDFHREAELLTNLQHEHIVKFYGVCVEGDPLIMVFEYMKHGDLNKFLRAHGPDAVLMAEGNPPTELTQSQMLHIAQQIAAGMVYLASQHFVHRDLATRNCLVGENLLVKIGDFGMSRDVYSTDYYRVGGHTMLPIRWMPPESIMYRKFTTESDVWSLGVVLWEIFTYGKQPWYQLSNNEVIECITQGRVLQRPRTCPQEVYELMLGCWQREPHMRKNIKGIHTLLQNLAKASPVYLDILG
# Angiopoietin-1 receptor (Homo sapiens), sequence (Q02763 whole entry): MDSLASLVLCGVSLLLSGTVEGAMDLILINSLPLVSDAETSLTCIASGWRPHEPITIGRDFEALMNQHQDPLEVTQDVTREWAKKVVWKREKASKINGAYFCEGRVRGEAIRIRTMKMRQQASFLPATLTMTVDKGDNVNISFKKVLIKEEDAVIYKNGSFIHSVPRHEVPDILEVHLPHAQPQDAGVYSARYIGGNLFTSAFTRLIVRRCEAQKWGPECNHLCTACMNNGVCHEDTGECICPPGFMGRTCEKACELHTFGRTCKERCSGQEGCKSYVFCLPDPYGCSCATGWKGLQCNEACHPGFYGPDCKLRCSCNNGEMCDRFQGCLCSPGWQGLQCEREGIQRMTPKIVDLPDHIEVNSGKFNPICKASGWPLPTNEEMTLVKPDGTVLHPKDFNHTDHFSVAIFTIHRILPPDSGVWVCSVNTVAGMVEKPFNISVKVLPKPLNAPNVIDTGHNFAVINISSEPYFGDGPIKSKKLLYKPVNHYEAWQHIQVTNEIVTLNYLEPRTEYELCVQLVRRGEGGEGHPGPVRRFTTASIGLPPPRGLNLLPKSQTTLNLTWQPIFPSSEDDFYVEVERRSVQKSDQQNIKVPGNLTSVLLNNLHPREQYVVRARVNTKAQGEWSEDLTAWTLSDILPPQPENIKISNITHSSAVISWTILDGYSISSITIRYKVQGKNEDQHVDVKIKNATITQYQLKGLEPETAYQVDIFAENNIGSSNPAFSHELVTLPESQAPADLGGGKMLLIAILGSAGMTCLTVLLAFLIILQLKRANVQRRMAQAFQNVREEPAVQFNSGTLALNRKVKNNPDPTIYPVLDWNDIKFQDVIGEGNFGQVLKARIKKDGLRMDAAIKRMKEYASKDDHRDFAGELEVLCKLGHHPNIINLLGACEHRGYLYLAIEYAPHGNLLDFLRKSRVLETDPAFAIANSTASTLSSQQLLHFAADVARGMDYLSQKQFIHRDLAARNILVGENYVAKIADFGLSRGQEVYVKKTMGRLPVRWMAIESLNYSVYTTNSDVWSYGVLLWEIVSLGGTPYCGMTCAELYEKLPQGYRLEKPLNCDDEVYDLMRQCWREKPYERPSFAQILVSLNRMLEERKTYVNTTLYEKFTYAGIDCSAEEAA
# High affinity nerve growth factor receptor (Homo sapiens), sequence (P04629 33-796 limits assumed): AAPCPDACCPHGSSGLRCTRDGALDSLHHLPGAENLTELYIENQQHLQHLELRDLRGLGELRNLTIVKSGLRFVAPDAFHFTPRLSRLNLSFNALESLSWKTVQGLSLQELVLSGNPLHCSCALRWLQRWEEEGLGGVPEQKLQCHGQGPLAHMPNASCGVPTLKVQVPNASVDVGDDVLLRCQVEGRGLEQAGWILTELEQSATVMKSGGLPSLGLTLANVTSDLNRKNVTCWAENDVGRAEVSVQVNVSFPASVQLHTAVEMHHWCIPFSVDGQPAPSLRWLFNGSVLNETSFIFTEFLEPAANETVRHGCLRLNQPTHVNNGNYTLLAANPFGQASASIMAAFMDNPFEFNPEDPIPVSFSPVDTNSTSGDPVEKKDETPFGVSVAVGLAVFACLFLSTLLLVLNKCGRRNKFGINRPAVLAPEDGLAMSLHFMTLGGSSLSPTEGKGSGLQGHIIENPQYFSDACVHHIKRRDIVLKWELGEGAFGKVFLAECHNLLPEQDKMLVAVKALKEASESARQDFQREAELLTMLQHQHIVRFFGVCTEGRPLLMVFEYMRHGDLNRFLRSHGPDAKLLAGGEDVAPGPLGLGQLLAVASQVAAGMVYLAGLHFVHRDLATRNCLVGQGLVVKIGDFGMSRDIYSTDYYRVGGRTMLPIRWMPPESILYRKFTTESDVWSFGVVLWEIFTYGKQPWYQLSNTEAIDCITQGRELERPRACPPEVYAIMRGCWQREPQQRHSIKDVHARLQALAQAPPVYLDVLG
# Serine/threonine-protein kinase tousled-like 2 (Homo sapiens), sequence (Q86UE8 whole entry, looked up): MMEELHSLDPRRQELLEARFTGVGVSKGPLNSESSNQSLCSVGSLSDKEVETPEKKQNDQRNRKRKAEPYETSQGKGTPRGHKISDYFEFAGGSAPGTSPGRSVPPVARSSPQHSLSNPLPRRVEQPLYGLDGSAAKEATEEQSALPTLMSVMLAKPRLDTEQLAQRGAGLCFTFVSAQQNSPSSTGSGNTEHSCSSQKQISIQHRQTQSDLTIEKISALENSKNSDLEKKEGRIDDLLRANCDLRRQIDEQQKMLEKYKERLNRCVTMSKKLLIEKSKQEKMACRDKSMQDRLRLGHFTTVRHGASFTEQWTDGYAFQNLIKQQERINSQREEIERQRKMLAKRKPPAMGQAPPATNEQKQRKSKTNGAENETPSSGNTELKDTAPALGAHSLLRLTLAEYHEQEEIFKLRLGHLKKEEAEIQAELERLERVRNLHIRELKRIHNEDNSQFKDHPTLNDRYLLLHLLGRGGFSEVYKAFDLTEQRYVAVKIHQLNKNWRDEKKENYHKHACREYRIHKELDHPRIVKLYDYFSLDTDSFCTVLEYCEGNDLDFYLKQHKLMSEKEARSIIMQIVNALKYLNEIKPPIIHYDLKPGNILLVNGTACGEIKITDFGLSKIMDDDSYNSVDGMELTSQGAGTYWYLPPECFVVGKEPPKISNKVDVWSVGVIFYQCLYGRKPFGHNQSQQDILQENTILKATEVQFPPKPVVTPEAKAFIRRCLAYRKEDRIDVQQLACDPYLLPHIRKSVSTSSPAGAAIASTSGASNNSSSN
smiles,measurement,setting,value
COc1ccc(S(=O)(=O)N(CCO)c2ccccc2CN(C)C/C=C/c2ccc(Cl)cc2)cc1,residual activity,[1],101%
CCc1nc(-c2ccc(OC)cc2)[nH]c1-c1ccncc1,residual activity,[2],112%
same,residual activity,[3],105%
same,residual activity,[4],106%
same,residual activity,[5],107%
same,residual activity,[6],100%
same,residual activity,[7],113%
same,residual activity,[8],102%
same,residual activity,[9],75%
same,residual activity,[10],111%
same,residual activity,[11],106%
same,residual activity,[12],113%
same,residual activity,[13],107%
same,residual activity,[14],100%
Cn1cc(/C=C2\C(=O)Nc3ccc(S(N)(=O)=O)cc32)c2ccccc21,residual activity,[1],72%
Oc1ccc(-c2nc(-c3ccc(F)cc3)c(-c3ccncc3)[nH]2)cc1,residual activity,[1],103%
CC(=O)O/N=C1\C(=C2\C(=O)Nc3cc(Br)ccc32)Nc2ccccc21,residual activity,[1],79%
COc1ccc(C(=O)Nc2sc3c(c2C(N)=O)CCCC3)cc1OC,residual activity,[1],94%
CCOc1cc2ncnc(Nc3cccc(Br)c3)c2cc1OCC,residual activity,[1],82%
c1cc(-c2cnn3cc(-c4ccc(OCCN5CCCCC5)cc4)cnc23)ccn1,residual activity,[3],86%
same,residual activity,[6],74%
same,residual activity,[7],76%
same,residual activity,[15],45%
same,residual activity,[9],75%
same,residual activity,[11],44%
same,residual activity,[16],28%
same,residual activity,[17],2%
same,residual activity,[12],61%
same,residual activity,[13],7%
same,residual activity,[14],44%
same,residual activity,[18],7%
O=C1NC(=O)c2c1c1c3ccccc3n3c1c1c2c2ccccc2n1C1CCC3O1,residual activity,[5],62%
same,residual activity,[6],68%
same,residual activity,[7],92%
same,residual activity,[15],70%
same,residual activity,[1],82%
same,residual activity,[19],96%
same,residual activity,[8],66%
same,residual activity,[9],76%
same,residual activity,[16],12%
same,residual activity,[17],3%
same,residual activity,[12],19%
same,residual activity,[13],14%
same,residual activity,[14],71%
same,residual activity,[18],81%
CC(C)[C@H](CO)Nc1nc(Nc2cccc(Cl)c2)c2ncn(C(C)C)c2n1,residual activity,[2],90%
same,residual activity,[3],53%
same,residual activity,[20],84%
same,residual activity,[4],89%
same,residual activity,[5],100%
same,residual activity,[6],81%
same,residual activity,[7],97%
same,residual activity,[15],72%
same,residual activity,[1],94%
same,residual activity,[19],79%
same,residual activity,[8],63%
same,residual activity,[9],8%
same,residual activity,[10],99%
same,residual activity,[11],59%
same,residual activity,[16],3%
same,residual activity,[17],1%
same,residual activity,[12],8%
same,residual activity,[13],0%
same,residual activity,[14],66%
same,residual activity,[18],16%
Cc1nc2cc3nc(-c4cccs4)cnc3cc2n1C,residual activity,[1],104%
N#Cc1cnc2cnc(NCc3cccnc3)cc2c1Nc1ccc(F)c(Cl)c1,residual activity,[1],14%
COc1cc2ncnc(Nc3ccc(OCc4ccccc4)cc3)c2cc1OC,residual activity,[2],101%
same,residual activity,[3],113%
same,residual activity,[20],90%
same,residual activity,[4],80%
same,residual activity,[5],115%
same,residual activity,[6],96%
same,residual activity,[7],104%
same,residual activity,[15],90%
same,residual activity,[1],107%
same,residual activity,[19],102%
same,residual activity,[8],107%
same,residual activity,[9],67%
same,residual activity,[10],106%
same,residual activity,[11],78%
same,residual activity,[16],69%
same,residual activity,[17],72%
same,residual activity,[12],93%
same,residual activity,[13],122%
same,residual activity,[14],97%
same,residual activity,[18],57%
COc1ccc2c(c[n+](C)c3c4cc5c(cc4ccc23)OCO5)c1OC,residual activity,[2],76%
same,residual activity,[3],68%
same,residual activity,[20],110%
same,residual activity,[4],60%
same,residual activity,[5],95%
same,residual activity,[6],92%
same,residual activity,[8],86%
same,residual activity,[9],66%
same,residual activity,[10],12%
same,residual activity,[11],3%
same,residual activity,[13],81%
same,residual activity,[14],94%
same,residual activity,[18],59%
